Where “and” joins values, the source holds several entries; their conditions need not be identical. Equal values may be shown once. In all, about 420,000 compounds went through this assay and about 540 (0.13%) were called active. Rule as the data show it: active = activity change below about -50%; inconclusive = mostly about -30% to -49%; inactive = weaker than that. Many of the other results were omitted from the sample, so actives are more common in it than they were. The source holds several records for some structures; these can differ, active in one and inactive in another.

The target in this assay is Phosphatidylinositol 4-kinase type 2-alpha (Homo sapiens) (UniProt Q9BTU6). Put plainly: qHTS for small molecular inhibitors of PI4K2A.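 Also: -100% = wells without enzyme as full effect.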 To be noted: purified PI4K2A, ADP-Glo luminescence, 1 h; at 76.9 µM, stronger effect = lower value. A digest of the protocol: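 PI4K2A activity was measured by ADP-Glo luminescence: enzyme (4 ug/mL stock) and phosphatidylinositol (1.2 mM stock) in Tris pH 7.5/MgCl2/EGTA/Triton X-100 buffer were reacted with ATP (300 microM stock) for one hour at ambient temperature.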
Sequence of Phosphatidylinositol 4-kinase type 2-alpha (Homo sapiens) (Q9BTU6 whole entry, looked up): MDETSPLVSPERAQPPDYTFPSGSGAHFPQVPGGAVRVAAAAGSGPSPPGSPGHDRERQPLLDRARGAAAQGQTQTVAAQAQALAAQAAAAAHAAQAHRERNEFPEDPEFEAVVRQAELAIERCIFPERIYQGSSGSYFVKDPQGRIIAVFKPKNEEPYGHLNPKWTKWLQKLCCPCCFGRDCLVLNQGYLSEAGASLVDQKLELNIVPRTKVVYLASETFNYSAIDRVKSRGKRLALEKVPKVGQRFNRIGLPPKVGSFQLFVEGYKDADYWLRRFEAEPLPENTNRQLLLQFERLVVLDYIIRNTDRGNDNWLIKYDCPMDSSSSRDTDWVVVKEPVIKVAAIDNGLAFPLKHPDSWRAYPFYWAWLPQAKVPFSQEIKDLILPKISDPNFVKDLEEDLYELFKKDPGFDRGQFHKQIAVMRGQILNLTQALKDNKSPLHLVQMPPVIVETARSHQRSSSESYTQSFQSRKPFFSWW
Background: In qHTS, concentration-response curves come from the screen itself.
For the molecule `COc1ccc(C(=O)NCC(c2ccc(N(C)C)cc2)N2CCc3ccccc32)c(OC)c1` (configuration not stated), the activity change, negative = inhibition is 0.413% (inactive).
Then `CCOc1ccc(NC(=O)c2ccc(NC(=O)COC(=O)c3ccc(NC(=O)CC#N)cc3)cc2)cc1`, with -84.7% (active); and `CCC(=O)N1CCc2cc(S(=O)(=O)NC(C(=O)NCCc3ccc(C)cc3)C(C)C)ccc21` (configuration not stated), with -3.91% (inactive); and `O=C(CC1Oc2ccccc2NC1=O)NCc1ccc(F)cc1` (configuration not stated), with -3.94% (inactive).
Then `COc1ccc(-c2onc(C)c2C)cc1S(=O)(=O)NCCc1ccccc1`, with 0.384% (inactive); and `CCc1ccc(NC(=O)c2cc(S(=O)(=O)NC3CCCCCC3)ccc2F)cc1`, with 1.04% (inactive).
Then `C=CC(=O)Nc1ccc(Nc2ccnc(Nc3ccc(N4CCN(C)CC4)cc3)n2)cc1`, with -9.48% (inactive).
For the molecule `CCOC(=O)c1c(C)[nH]c(C)c1S(=O)(=O)NCC(=O)NCc1cccc(C)c1`, the activity change, negative = inhibition is -4.08% (inactive).
Then `CN(C)c1cc2c(Nc3ccc4c(cnn4Cc4ccccc4)c3)ncnc2cn1`, with -9.09% (inactive); and `CS(=O)(=O)N1CCc2cc(C(=O)Nc3ccccc3)ccc21`, with -7.3% (inactive).
The result for `O=C1CCCc2cc(S(=O)(=O)N3CCCC(C(=O)NCc4ccccc4)C3)ccc2N1` (configuration not stated) reads -5.19% (inactive).
The result for `CCOc1ccccc1NC(=O)CN1CCN(S(=O)(=O)c2ccc(Br)cc2)CC1` reads -3.13% (inactive).
For `COc1cccc(C(=O)Nc2ccc(-c3cc(C(F)(F)F)nn3-c3ccccc3)cc2)c1`, the activity change, negative = inhibition is 4.36% (inactive).
The result for `O=C(CSc1cn(CC(=O)N2CCOCC2)c2ccccc12)Nc1ccccc1` reads -0.303% (inactive); that for `CC(C)C[C@H](NC(=O)[C@H](O)[C@H](N)Cc1ccccc1)C(=O)O`, -0.0848% (inactive); that for `CC(=O)/C(C)=N/O`, -0.649% (inactive).
The result for `COc1ccc(C(=O)Nc2ccccc2C(=O)N/N=C/c2ccc(O)c(OC)c2)cc1` reads -68.9% (active); that for `COc1cc(C(=O)Nc2ccc(-n3c(C)nc4ccccc4c3=O)cc2)cc(OC)c1OC`, 6.04% (inactive); that for `O=C(O)/C(=C/c1c(C(=O)O)[nH]c2cc(Cl)cc(Cl)c12)c1ccccc1`, -3.01% (inactive).
The result for `CCNC(=O)c1cnn(-c2ccccc2)c1-c1ccccc1` reads 2.38% (inactive); that for `COc1ccc(OCCn2cc(C(=O)C3CCCCC3)c3ccccc32)cc1`, -0.826% (inactive); that for `COc1cc(C(=O)OC2CCOC2=O)c([N+](=O)[O-])cc1OC` (configuration not stated), 0.815% (inactive).
Turning to `CC(C)(C)OC(=O)N1CCC(c2c(C(=O)Nc3ccc4c(c3)OCO4)cnn2-c2ccccc2)CC1`, the activity change, negative = inhibition was -3.37% (inactive).
`CN(Cc1ccccc1)C(=O)c1cn(C)c2ccc(S(=O)(=O)N(C)C3CCCCC3)cc2c1=O`: the activity change, negative = inhibition was 2.24% (inactive).
The result for `CCCCOc1ccc(CN2C(=O)C(=O)c3cc(Br)cc(C)c32)cc1OC` reads 13% (inactive); that for `O=C(OC1CCOC1=O)c1ccc(-c2nc3ccccc3s2)s1` (configuration not stated), -52.4% (active); that for `CCN1CCN(C(=O)N[C@@H](C(=O)N[C@@H]2C(=O)N3[C@@H]2SC(C)(C)[C@H]3C(=O)O)c2ccccc2)C(=O)C1=O`, 2.58% (inactive).
As to `COc1ccccc1CNC(=O)CCn1c(=O)c2ccccc2n(CC(=O)Nc2ccc(Br)cc2F)c1=O`, the activity change, negative = inhibition is 2.55% (inactive).
For the molecule `COc1ccc(C2CC(=O)Nc3c2c(=O)nc2c(C)cccn32)cc1OC` (configuration not stated), the activity change, negative = inhibition was -1.68% (inactive).
Then `Cc1ccccc1NC(=O)c1cc2c([nH]c1=O)CC(C)(C)CC2=O`, with -0.508% (inactive).
On to `O=C(Oc1ccc(-c2nc(-c3ccccn3)no2)cc1)c1ccccc1`, for which the activity change, negative = inhibition was -59.2% (active).
Take `Cc1ccc2ncc(C(=O)Nc3ccc(OC(F)(F)F)cc3)c(=O)n2c1`: the activity change, negative = inhibition was -0.27% (inactive).
Take `Cc1cccc(-c2nnc(SCC(=O)N3CCCc4ccccc43)o2)c1`: the activity change, negative = inhibition was 1.17% (inactive).
In the case of `COc1ccc(OC)c(NC(=O)CSc2nc3ccccc3nc2N2CCCCC2)c1`, the activity change, negative = inhibition is 3.46% (inactive).
Then `CC1=C(C(=O)OCC(C)C)C(c2ccc(OCc3ccccc3)cc2)N2C(=O)CCSC2=N1` (configuration not stated), with 5.39% (inactive); and `CCCCOCCOC(=O)c1cccnc1`, with 0.377% (inactive).
Then `CCCCOc1ccc(C(=O)Nc2cccc(-c3nc4ccccc4o3)c2C)cc1`, with -4.4% (inactive).
Turning to `CCCCC12CN3CC(C)(CN(C1)C3c1ccc(O)c(OC)c1)C2=O` (configuration not stated), the activity change, negative = inhibition is 0.484% (inactive).
The result for `COc1ccc(C2=NC3(CCCCC3)N(CC(=O)Nc3ccc(C(C)C)cc3)C2=O)cc1` reads -3.85% (inactive); that for `Cc1ccc(C(=O)COC(=O)C(Cc2c[nH]c3ccccc23)NC(=O)c2ccc(Br)cc2)cc1` (configuration not stated), 1.44% (inactive); that for `CO[C@]1(NC(=O)CSC(F)F)C(=O)N2C(C(=O)O)=C(CSc3nnnn3CCO)CO[C@H]21`, -0.764% (inactive).
The result for `O=C(OCC(O)CO)c1ccccc1Nc1ccnc2c(C(F)(F)F)cccc12` (configuration not stated) reads 0.766% (inactive); that for `COC(=O)c1ccccc1NC(=O)c1cc(-c2ccccc2O)no1`, -2.41% (inactive); that for `CCOC(=O)c1cc2c(=O)n3ccccc3nc2n(CCCOC)c1=NC(=O)C(C)(C)Oc1ccc(Cl)cc1`, -2.85% (inactive).
The result for `Cc1[nH][nH]c(=O)c1C(c1ccc(-c2ccc(Cl)cc2)o1)c1c(C)[nH][nH]c1=O` reads -14% (inactive); that for `Cn1c(-c2ccco2)nc2cc3ccccc3cc21`, -59.4% (active); that for `CCOCCCn1c(SCC(=O)Nc2ccc(CC)cc2)nc2ccccc2c1=O`, 2.57% (inactive).
Regarding `COc1ccc(-c2cc(C(=O)NC(Cc3c[nH]c4ccccc34)C(=O)O)c(C)o2)cc1OC` (configuration not stated), the activity change, negative = inhibition is -4.82% (inactive).
Then `COC(=O)/C=C(/C)N`, with -1.85% (inactive).
The result for `O=C(Cn1ccc(=O)[nH]c1=O)Nc1ccc(C(=O)O)c(O)c1` reads -9.18% (inactive); that for `c1ccc(Cc2c(-c3ccco3)nc3c4ccccc4ccn23)cc1`, -13.4% (inactive).
The result for `CCCCN(C)CCCNC(=O)CN1N=C(c2ccc(OC)cc2)CCC1=O` reads -1.59% (inactive); that for `COc1ccc2c(c1)c(C(=O)N/N=C/c1cccs1)c(C)n2C`, -1.53% (inactive).
For the molecule `CO[C@H]1C=CO[C@@]2(C)Oc3c(C)c(O)c4c(O)c(c(/C=N/N5CCN(C)CC5)c(O)c4c3C2=O)NC(=O)/C(C)=C\C=C[C@H](C)[C@H](O)[C@@H](C)[C@@H](O)[C@@H](C)[C@H](OC(C)=O)[C@@H]1C`, the activity change, negative = inhibition was -8.76% (inactive).
The result for `COc1ccc(-c2cc(=O)oc3cc(OCC(=O)N[C@@H](Cc4c[nH]c5ccccc45)C(=O)O)ccc23)cc1` reads -51.9% (active); that for `CCOC(=O)c1[nH]c(C)c(CCC(=O)N2CCN(c3ccccc3)CC2)c1C`, -2.94% (inactive).
Then `CCOC(=O)c1c(C)[nH]c(C)c1S(=O)(=O)N1CCC(C(=O)Nc2ccc(C)c(Cl)c2)CC1`, with 0.586% (inactive); and `COc1cccc(C(=O)NC(=O)Nc2ccc(-c3cc(C(F)(F)F)nn3-c3ccccc3)cc2)c1`, with -3.82% (inactive).
Then `Cc1cc(C)cc(OCC(=O)Nc2nc(-c3ccc(F)cc3)ns2)c1`, with -6.03% (inactive); and `Cc1[nH][nH]c(=O)c1C(c1ccc2c(c1)OCO2)c1c(C)[nH][nH]c1=O`, with -66.9% (active).
For the molecule `Cc1ccc(-c2cn3c(n2)sc2cc(C(=O)NCCCc4ccccc4)ccc23)cc1`, the activity change, negative = inhibition is -1.39% (inactive).
The result for `COC(=O)c1cc(NC(=O)CCS(=O)(=O)c2cc(Br)cc3c2N(C(=O)C2CC2)CC3)cc(C(=O)OC)c1` reads 1.45% (inactive).
Take `CCOc1ccc(NS(=O)(=O)c2ccc(N)cc2)nn1`: the activity change, negative = inhibition is -1.1% (inactive).
Take `O=C(NCc1ccc(F)cc1)c1ccc(Cn2c(SCc3ccc(F)cc3)nc3cccnc32)cc1`: the activity change, negative = inhibition is -1.71% (inactive).
For the molecule `CCCc1nn2c(=O)cc(COC(=O)c3ccc(NC(=O)C(C)Oc4ccccc4)cc3)nc2s1` (configuration not stated), the activity change, negative = inhibition is -2.75% (inactive).
`CC(=O)Nc1ccc(NC(=O)c2cc3sccc3n2Cc2ccc(F)cc2)cc1`: the activity change, negative = inhibition was -0.493% (inactive).
The result for `O=C1Cc2cc(S(=O)(=O)Nc3ccc(OC(F)(F)F)cc3)cc3c2N1CCC3` reads -2.44% (inactive).
As for `COC(=O)c1cc(Cl)c(NC(C)=O)cc1OC`, the activity change, negative = inhibition was -2.22% (inactive).
The result for `Cc1ccc(C(=O)NCCSc2c(C)[nH]c3ccccc23)cc1C` reads -0.18% (inactive); that for `OCC1OC(n2cnc3c(N4CCCC4)ncnc32)C(O)C1O` (configuration not stated), -0.936% (inactive).
Then `CCOc1ccc(NC(=O)Cn2cc(C(=O)c3ccc(C)cc3)c(=O)c3cc4c(cc32)OCCO4)cc1`, with -5.72% (inactive).
Then `CN[C@@H]1[C@@H](O)[C@@H](O[C@@H]2[C@H](O)[C@H](O[C@H]3OC(CN)=CC[C@H]3N)[C@@H](N)C[C@H]2N)OCC1(C)O` (some centres not stated), with 3.62% (inactive).
Take `O=C(O)c1ccc(-n2cccc2)cc1O`: the activity change, negative = inhibition was 1.97% (inactive).
The result for `COc1ccc(-c2nnc(SCC(=O)Nc3ccc(C(C)C)cc3)nc2-c2ccc(OC)c(OC)c2)cc1OC` reads 0.608% (inactive); that for `CCCCOc1ccc(C(=O)N2CC(=O)Nc3ccc(Br)cc3C2c2ccc(F)cc2)cc1` (configuration not stated), 0.252% (inactive); that for `Cc1ccc(Cl)cc1NC(=O)C(C)n1nnc2sc(-c3ccccc3)cc2c1=O` (configuration not stated), 3.33% (inactive).
The result for `O=C(Nc1ccc(C(=O)O)c(O)c1)c1ccccc1` reads -14.9% (inactive) and -50.4% (active); that for `CC(C)c1ccc(C2CC(=O)N3CN(C4CCCCC4)CSC3=C2C#N)cc1` (configuration not stated), -15.6% (inactive).
`O=C(Nc1ccccc1)c1ccc2c(c1)OCCCO2`: the activity change, negative = inhibition is -52.6% (active).
For `CC(C)CNc1ncnc2c1nnn2C`, the activity change, negative = inhibition was 1.45% (inactive).
For `CCOc1ccc(NC(=O)N(CC(C)C)CC(C)C)cc1`, the activity change, negative = inhibition is 7.41% (inactive).
With `C[C@@H]1CCC[C@H](C)N1CCCC(O)(c1ccccc1)c1ccccn1` (some centres not stated), the activity change, negative = inhibition is -1.64% (inactive).
The result for `O=C(Cn1c(=O)n(Cc2cccs2)c(=O)c2cccnc21)Nc1ccc(F)cc1` reads -2.3% (inactive).
As to `O=C(Nc1c(C(=O)N2CCN(c3ccc(F)cc3)CC2)oc2ccccc12)c1ccco1`, the activity change, negative = inhibition was -1.83% (inactive).
Then `COc1cccc(C(=O)Nc2ccc(N3CCCC3)cc2)c1`, with -68.3% (active).
As for `COC(=O)c1nc(Cl)c(Cl)nc1N`, the activity change, negative = inhibition was 2.02% (inactive).
The result for `CCOc1ccccc1CNC(=O)C1CCCN(S(=O)(=O)c2ccc3c(ccn3C)c2)C1` (configuration not stated) reads 2.73% (inactive).

Values taken from PubChem BioAssay AID1346378 (National Center for Advancing Translational Sciences (NCATS), 2018).
